# The panel holds about 83,000 compounds, 20% with a hit somewhere; the sample as a whole holds those more often.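 Note: values are percent growth. 100 is the growth of untreated cells, values between 100 and 0 indicate rising inhibition; between -100 and 0 indicates cell death.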 Unmarked numbers belong to inactive results. The source made the active and inactive calls. How the source made its calls: active means growth percent below 10; inactive means the rest.
# How the values were obtained:
# Assay in all cases: NCI-60 one-dose screen, 48 h (100 = growth as untreated, 0 = no growth, -100 = all killed)
# Settings in all cases: 10 µM unless noted
# HCT-15 colon = tested on: HCT-15 colon
# HT29 colon = tested on: HT29 colon
# SNB-75 CNS = tested on: SNB-75 CNS
# SNB-19 CNS = tested on: SNB-19 CNS
# U251 CNS = tested on: U251 CNS
# PC-3 prostate = tested on: PC-3 prostate
# SK-MEL-5 melanoma = tested on: SK-MEL-5 melanoma
# UACC-62 melanoma = tested on: UACC-62 melanoma
# LOX IMVI melanoma = tested on: LOX IMVI melanoma
# SK-MEL-28 melanoma = tested on: SK-MEL-28 melanoma
Compound,growth (HCT-15 colon),growth (HT29 colon),growth (SNB-75 CNS),growth (SNB-19 CNS),growth (U251 CNS),growth (PC-3 prostate),growth (SK-MEL-5 melanoma),growth (UACC-62 melanoma),growth (LOX IMVI melanoma),growth (SK-MEL-28 melanoma)
CO[C@H](C(=O)[C@@H](O)[C@@H](C)O)[C@@H]1Cc2cc3cc(O[C@H]4C[C@@H](O[C@H]5C[C@@H](O)[C@H](O)C(C)O5)[C@H](O)C(C)(O)O4)cc(O)c3c(O)c2C(=O)[C@H]1O[C@H]1C[C@@H](O[C@H]2C[C@@H](O[C@H]3C[C@@H](OC)[C@H](O)C(C)O3)[C@@H](O)C(C)O2)[C@H](O)C(C)O1 (stereo not given in full),92.8%,11.3%,24.5%,24.4%,6.61% (active),26.3%,-56.8% (active),-39.5% (active),2.79% (active),3.39% (active)
O=S(=O)(NCCNc1nccc(-c2c(-c3cccc(O)c3)nc3occn23)n1)c1ccc(Br)cc1,67.3%,19.1%,56.5%,65.8%,41%,29.9%,4.04% (active),5.9% (active),25.2%,26.1%
NNCCc1ccc(NC(=O)CCCc2ccc(C(=O)Nc3ccccc3N)cc2)cc1,96.8%,51.1%,68.2%,85.5%,54.1%,55.1%,57.1%,49.2%,63.7%,75.6%
CN(C)c1ccc(-c2ccc3c(c2)c(-c2ccccc2)nc(=O)n3C)cn1,30.4%,11.7%,27.8%,34.3%,30.4%,-42.8% (active),22%,25.2%,34.3%,55.2%
Cc1nc2c(c(=O)[nH]1)C(c1ccccc1)c1ccc3ccccc3c1O2 (stereo not given),23.4%,84.5%,13.1%,30.8%,26.1%,19.7%,36.8%,30.4%,35.2%,57.7%
Cn1cc(-c2csc(-c3c[nH]c4ccc(F)cc34)n2)c2ccnc(Cl)c21,5.69% (active),29.8%,77.5%,91.4%,49.6%,62.1%,63.2%,70.6%,67.5%,93.5%
C=CCn1c(SCC(=O)Nc2ccc(/C(C)=N/O)cc2)nnc1-c1cc(-c2ccc(S(N)(=O)=O)cc2)nc2ccccc12,96.5%,105%,54.2%,70.3%,67.2%,80.2%,65.6%,69.7%,27%,93.3%
COc1cccc(/C=C/C(=O)c2cc3c(N)c(C(=O)Nc4cccc5ccccc45)sc3nc2C)c1,-23.1% (active),-11.2% (active),-16.4% (active),-18.8% (active),-11.4% (active),27.7%,-19.7% (active),-18.3% (active),-66.8% (active),39.2%
Cn1c(=O)c2[nH]c(SCC(=O)Nc3ccc(C(=O)/C=C/c4ccccc4Cl)cc3)nc2n(C)c1=O,92.5%,119%,77.1%,97.1%,91.9%,93.4%,90%,95.6%,96.4%,99.9%
CCn1cc(CNc2ccc(C(=O)Nc3cc4cc(OC)c(OC)cc4c(C)n3)cc2)cn1,26.3%,56.6%,65.2%,84.1%,65.2%,15.3%,10.3%,33.5%,46.1%,70.5%
CCOC(=O)C1=C(C)C(Cl)=N/C1=C\c1[nH]c(Cl)c(C)c1C(=O)OCC,99.1%,91.9%,84.5%,101%,94.1%,76.3%,96.8%,97.4%,93.9%,122%
COc1ccc2cc(-c3ccnc4c(N=Nc5ccc(Cl)cc5)c(N)nn34)ccc2c1,112%,103%,79.4%,92.4%,93.4%,89%,97.5%,91.8%,102%,99.2%
Cc1c(CC(=S)N2CCOCC2)nnn1-c1cccc(C(F)(F)F)c1,104%,101%,92.3%,106%,95.4%,99%,99.8%,101%,98.2%,113%
CN(Cc1cnc2nc(N)nc(N)c2n1)c1ccc(C(=O)NC(CCC(=O)O)C(=O)O)cc1Br (stereo not given),34.9%,21.2%,54.5%,45.4%,43%,56.9%,13.8%,30.9%,17.7%,50%
CC1C=CC(OC(=O)C(C)(O)CCC(O)(C(=O)OC2CC(O)C(C(C)C)CC2(C)O)C(C)C)(C(C)C)CC1 (stereo not given),-68.5% [4.63 µM] (active),-39.6% [4.63 µM] (active),-45.9% [4.63 µM] (active),-75% [4.63 µM] (active),-94.2% [4.63 µM] (active),-84.9% [4.63 µM] (active),-99.8% [4.63 µM] (active),-88.9% [4.63 µM] (active),-88.4% [4.63 µM] (active),-96.9% [4.63 µM] (active)
COc1ccc(C2CC(c3cc(OC)c(OC)c(OC)c3)=NO2)cc1OCCCCOc1cc2c(cc1OC)C(=O)N1CCC[C@H]1C=N2 (stereo not given in full),39.8%,-13.9% (active),-14.2% (active),16.5%,4.05% (active),45.8%,-79.6% (active),-67.8% (active),-39.7% (active),-23.1% (active)
CC1(C)N=C(N)N=C(N)N1c1ccc(CCCCc2ccccc2)c(Cl)c1,20.5%,-11.2% (active),18.3%,21.4%,3.58% (active),6.3% (active),-76.1% (active),8.84% (active),8.69% (active),25.2%
Cc1nn(-c2cc(NC3CCC(O)CC3)c3c(=O)[nH]c(CCC(F)(F)F)cc3c2)c2c1C(=O)CC(C)(C)C2 (stereo not given),31.1%,13.9%,56.8%,63.1%,56.5%,55.4%,51.7%,45%,30.2%,53.8%
CN1CCN(C(=O)[C@@]2(C)CC[C@]3(C)CC[C@]4(C)C(=CC[C@@H]5[C@@]6(C)CCC(=O)NC(C)(C)[C@@H]6CC[C@]54C)[C@@H]3C2)CC1,30.3%,3.61% (active),87.3%,79.4%,40.4%,27.4%,-41% (active),26.4%,8.99% (active),-6.92% (active)
COc1ccc(C(=O)Cn2c(C(=O)c3ccc(Cl)cc3)nc3ccccc32)cc1,33.6%,51.2%,53.8%,74%,65.3%,68.9%,41.9%,54.1%,74.8%,71.2%
CC(=O)c1sc2sc(C(C)=O)c(C)c2c1C,105%,79.4%,90.6%,105%,93.9%,77.7%,98.2%,75%,95.6%,100%
C=C1C(=O)O[C@H]2[C@H]1CC/C(COC(=O)c1cc3cc(Cl)ccc3[nH]1)=C\CC[C@@]1(C)O[C@@H]21,-61.1% (active),-75.9% (active),-97.3% (active),12.6%,-88.8% (active),-56.3% (active),-88.6% (active),-78.7% (active),-93.2% (active),-83.3% (active)
COc1ccc(-c2nc(-c3cn(C)c4ncccc34)cs2)cc1,-1.17% [100 µM] (active),-63.2% [100 µM] (active),-3.6% [100 µM] (active),23.2% [100 µM],3.9% [100 µM] (active),-28.2% [100 µM] (active),-83.4% [100 µM] (active),-20.1% [100 µM] (active),-47.1% [100 µM] (active),37.9% [100 µM]
O=C1/C(=C/c2ccccc2F)CN(C(=O)C(Cl)Cl)C/C1=C\c1ccccc1F,-66.5% (active),3.2% (active),-18.4% (active),-84.1% (active),-85.1% (active),-41.3% (active),-77% (active),-59% (active),-86.4% (active),-58.9% (active)
Cc1cccc2c1C[C@@]1(C2=O)C(c2ccc(C(C)(C)C)cc2)=NOS1=O (stereo not given in full),72.1%,98.1%,101%,93.5%,88.2%,68.8%,90.3%,73.8%,76.6%,110%

# Source: PubChem BioAssay (NCI)
